Assay outcomes: PubChem, Broad Institute
Only a sample is shown.
aSyn UTR act: Activators working through SNCA 5'UTR binding (MLPCN); alpha-synuclein 5'UTR reporter, activators screen; activity score, % (tested at 7.5 µM), hits read low; hit rate 7.1% among 300,000; in the data active = activity score below about -60%
Active calls of the source: *.

SMILES	aSyn UTR act
CCC(=O)c1ccc(OC(=O)N2CCOCC2)cc1	-69.6*
CCOc1cc(/C=N/NC(N)=S)cc(Br)c1OCc1ccccc1C	-73.7*
O=C(NCCCn1ccnc1)c1cc(-c2cccs2)on1	-293.7*
Cc1cc(NC(=O)c2ccc([N+](=O)[O-])cc2)no1	-130.3*
O=C(c1ccccc1)c1cnc(-c2ccccc2)s1	-99.0*
Cc1cc(=O)oc2cc(NC(=O)C3CCCC3)ccc12	-85.2*
Oc1[nH]c2ccc(Br)cc2c1N=Nc1ccc(C(F)(F)F)cn1	-68.0*
CCOC(=O)C(=O)N(Nc1ccc(C)cc1)c1ccc(C)cc1	-177.7*
Cc1ccc(OCC(=O)Nc2ccccc2F)cc1	-72.1*
CC(C)c1ccc(N(CC(=O)NCCSC(C)(C)C)S(C)(=O)=O)cc1	-83.5*
N#C/C(=C\c1ccccc1)c1ccccn1	-100.4*
O=C(Nc1cccc2ccccc12)c1cnccn1	-96.5*
CC1CC1C(=O)OCC(=O)NC(=O)NC12CC3CC(CC(C3)C1)C2 (stereo not given)	-118.4*
CCc1ccc(-c2nc(CSCC(=O)NCc3ccco3)c(C)o2)cc1	77.4
C=CCC1(CC=C)CCCN1C(=O)C1CCC(=O)N(CCc2ccccc2)C1 (stereo not given)	-180.7*
O=[N+]([O-])c1ccc(-[n+]2ccc3ccccc3c2)c([N+](=O)[O-])c1	-105.1*
COC(=O)CNC(=O)C1(C)C=CCN1C(=O)c1ccccc1 (stereo not given)	-73.6*
Cc1[nH]n(-c2ccccc2)c(=O)c1N=Nc1c(O)cc(S(=O)(=O)N(C)C)c2ccccc12	70.7
COc1ccc(NC(=O)n2ncc3c(C)cccc32)cc1	-88.4*
Cc1cccc(OCc2nc3ccccc3c(=O)n2N)c1	-71.4*
O=C(COC(=O)c1ccccc1NCc1ccco1)Nc1ccc2c(c1)OCO2	-66.5*
C=CCn1c(O)c(N=NC(=S)Nc2cccc(C)c2)c2ccccc21	93.6
O=C(CCCOc1ccc(Cl)cc1Cl)Nc1ccccc1C(=O)O	-83.2*
N/C(=N\OC(=O)CC1CCCCC1)c1cccc(Br)c1	-84.4*
COc1cc(/C=C2/C(=N)N3C(c4ccccc4)=CSC3=NC2=O)ccc1OCC(=O)O	-67.8*
SMILES	aSyn UTR act
Cc1ccc2nc(NC(=O)Cc3cccs3)sc2c1	-165.9*
CCn1c2ccccc2c2cc(NC(=O)CN(C)CC(=O)Nc3ccc(N4CCOCC4)cc3)ccc21	-143.3*
COC(=O)c1c(-c2ccccc2)csc1NC1=NS(=O)(=O)c2ccccc21	-121.5*
Nc1c(C(=O)Nc2cccc(F)c2)nnn1-c1cccc(C(F)(F)F)c1	-154.9*
O=S(=O)(Nc1ccc(F)cc1Cl)c1ccc(-c2cnc(C3CC3)o2)cc1	67.6
COc1ccc(C)cc1Nc1c2c(nc3ccccc13)CCC2	68.3
CCN(CC)CCNc1nc2cc(OC)c(OC)cc2c2nc(-c3ccccc3)nn12	-72.8*
COc1ccccc1C(=O)Nc1nnc(-c2ccc(F)cc2)s1	-131.6*
COC(=O)c1c(-c2ccc(F)cc2)csc1NC(=O)c1ccco1	-128.7*
O=[N+]([O-])c1ccc(N2CCc3ccccc3C2)nc1	-66.3*
COc1cccc(N2C(C(C)=O)=NN(c3ccccc3)C2c2ccc(N3CCOCC3)cc2)c1 (stereo not given)	-82.1*
CCOC(=O)c1ccc2[nH]c(C)c(C)c2c1	-85.9*
O=C(NCCCN1CCc2ccccc2C1)Nc1ccc(Cl)cc1	-110.2*
Cc1ccc(-c2nc(C(=O)NCCCN3CCOCC3)cc3c2[nH]c2ccccc23)cc1	-64.5*
COc1ccc(-n2nc3cc(C)c(N)cc3n2)cc1Cl	-141.9*
Cc1ccc(NC(=O)CSCc2ccco2)cc1	-129.7*
O=C(NC(=S)Nc1ccc2nc[nH]c2c1)c1ccccc1	-115.8*
Cn1c2ccccc2c(=O)c2ccc(C#Cc3ccccn3)cc21	-137.2*
Cc1ccc(C2=NN(C(=S)Nc3ccccc3)C(c3ccco3)C2)cc1 (stereo not given)	-177.9*
O=C(CSc1nccn1-c1ccccc1)Nc1ccc2c(c1)OCO2	-69.4*
COc1ccc(Cc2nc3ccc(C(=O)NCC(C)(C)OC)cc3o2)cc1	-116.0*
O=C(COc1ccccc1[N+](=O)[O-])N/N=C/c1cccc(OC(=O)c2ccc3c(c2)OCO3)c1	-156.7*
CC(=O)Nc1ccccc1C(=O)C(=O)Nc1ccc(Cl)cc1	-105.8*
Fc1cccc(/C=N/Nc2cc(N3CCOCC3)ncn2)c1	-108.0*
COc1cc(-c2noc(C)c2C#Cc2ccccn2)cc(OC)c1OC	85.8
SMILES	aSyn UTR act
CN(C)C(=O)c1cc(-c2ccccc2)no1	-79.9*
FC(F)Sc1ccc(NC(=S)NC2CCCCC2)cc1	-109.3*
Cc1ccc(-c2nc(C(Cl)Cl)c3ccccc3n2)cc1	92.7
Cc1cccc(C(=O)NC(=S)Nc2ccc(N3CCOCC3)cc2)c1	-65.7*
CC(=O)c1cccc(Nc2nc(-c3cccc([N+](=O)[O-])c3)cs2)c1	-222.3*
COc1ccc(OCc2cc(C(=O)NCC(C)Oc3cccnc3)no2)c(Cl)c1 (stereo not given)	-85.0*
Cc1ccc(-c2noc(C3CCCCC3)n2)cc1	-187.3*
Cc1ccc(Nc2nc(N)nc(CSc3nccn3C)n2)c(C)c1	-101.2*
CC1(C)NC(=O)N(CCCOc2ccc(Br)cc2Cl)C1=O	-148.1*
Cc1ccc(Nc2nc(N)nc(CSC(=S)N3CCOCC3)n2)c(C)c1	-93.4*
CCN(CC)c1ccc(/C=N/Nc2nc(C)cc(=O)[nH]2)c(O)c1	95.4
Cc1csc2ncc(C(=O)Nc3ccccc3F)c(=O)n12	-205.2*
CC(=O)c1ccc(-c2ccc(C(=O)N3CCCc4ccccc43)o2)cc1	-66.3*
CCOc1ccc(C(=O)Nc2ccc(Cl)cn2)cc1Cl	-182.0*
Cc1ccc(C(=O)Nc2nc3ccccc3n2CCN2CCCC2)cc1	-76.0*
O=C(Nc1cccc(NC(=O)c2cc([N+](=O)[O-])ccc2Cl)n1)c1cc([N+](=O)[O-])ccc1Cl	48.4
CC(C)NC(=O)N1CCCN(c2nc3ccc(Cl)cc3s2)CC1	-62.1*
COc1ccc(/C=C/C(=O)N(C)C2CCCCC2)cc1Br	-92.3*
Cc1ccc(NC(=O)c2ccc3nc[nH]c3c2)c(O)c1	-98.7*
Cc1cc(CN(C)C(=O)CCc2nnc(Cc3cccc(C(F)(F)F)c3)o2)on1	-79.0*
COc1ccc(N/N=C(C)/C(=N/O)C(=O)Nc2ccccc2)cc1	-87.4*
COc1ccc(-c2nn(-c3ccccc3)cc2/C=N/NC(=O)c2ccc(Br)o2)cc1	-97.5*
O=C(Cc1ccccc1[N+](=O)[O-])NCc1ccc(Cl)cc1	-93.9*
COc1ccccc1N=Nc1[nH]c2ccc(C)cc2c1O	-168.8*
Cc1cc(N2CCCC2)ccc1/C=C1\NC(=S)N(C)C1=O	-261.4*
SMILES	aSyn UTR act
Cc1ccc(C(=O)CCC(=O)Nc2ccccc2F)cc1	-97.9*
CCCS(=O)(=O)N1CCCC(C(=O)Nc2ccc3c(c2)CCC3)C1 (stereo not given)	-70.8*
CCC(CC)c1nnc(NC(=O)c2ccc3c(c2)OCO3)s1	-169.1*
COc1ccc(Nc2ccc(OC)cc2)cc1	-104.6*
Cc1ccc(NC(=O)N2CCc3ccccc3C2)cc1C	-152.1*
C=C(C)CNC(=S)Nc1nc2c(cc1C(=O)OCC)CCCC2	-105.4*
COc1cccc(-c2ncc3ccccn23)c1	-123.5*
c1ccc(-c2cc3c(ccc4nonc43)nn2)cc1	-96.4*
NC1=C(Br)C(=O)c2ccccc2C1=O	65.4
COC(=O)C[C@](O)(CCCC(C)(C)O)C(=O)O[C@@H]1C(OC)=C[C@]23CCCN2CCc2cc4c(cc2[C@H]13)OCO4	126.9
CCSc1nnc(NC(=O)Nc2cccc(C)c2)s1	-142.7*
CCOc1ccc(/C=C2\CCC(C3CCCC3)C2=O)cc1 (stereo not given)	-229.3*
CCn1nc(NC(=O)C2CCCO2)c2cc3cc(C)ccc3nc21 (stereo not given)	-90.4*
COc1ccc(C2=NN(C(=O)CN3CCOCC3)C(c3nc4ccccc4[nH]3)C2)cc1 (stereo not given)	-72.4*
CN(C)c1ccc(Nc2ncnc3ccc(Br)cc23)cc1	-71.6*
